# Reference: the supplement of paper PMC9177965
# Values joined by “and” are separate entries in the source; they are usually repeats but may differ in a detail not shown here. Identical values can stand only once.
# Experiments:
# [1] = tested on: HT29 RNF43 G659fs (RNF43 659mut, CRISPR-edited); assay: cell viability activity relative to DMSO (negative = inhibition); higher = more viable cells (less growth inhibition); conditions: 5 µM; 96 h
# Experimental: (§1)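 Broad Repurposing Library primary screen at a single dose of 5 uM. HT29 sg-Ctrl and HT29 RNF43 G659fs CRISPR-edited isogenic cells were seeded at 2500 cells/well in 384-well plates in duplicate and treated for 96 h. Viability was read by CellTiter-Glo and reported as % activity relative to DMSO, with MG132 as the positive control (negative = growth inhibition).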
# [2] = tested on: HT29 sg-Ctrl (RNF43 wildtype); assay: as above; conditions: 5 µM; 96 h
# Experimental: as §1
Structure (SMILES),cell viability activity [1],cell viability activity [2]
Cc1ccccc1CN1C(=O)C2=C(CCN(Cc3ccccc3)C2)N2CCN=C12,-72.9%,-76.7%
Cc1c(C(=O)N2CCOc3ccc(-c4ccc(N)nc4)cc3C2)ccc(S(C)(=O)=O)c1F,-41.2%,-32.1%
CON(C)C(=O)N1N=C(c2cc(F)ccc2F)S[C@@]1(CCCN)c1ccccc1,-73.8%,-69.7%
Nc1ccc(F)cc1NC(=O)c1ccc(CNC(=O)/C=C/c2cccnc2)cc1,-39.6%,-64.8%
Nc1nc(=O)n([C@H]2C[C@H](O)[C@@H](CO)O2)cc1F,-64.2%,-71%
CN(C)c1ccc(C(=C2C=CC(=[N+](C)C)C=C2)c2ccc(N(C)C)cc2)cc1,-96.3%,-89.3%
Cc1nc(C#Cc2ccnc(Cl)c2)c(C)n1-c1ccc(OC(F)(F)F)cc1,-25.5%,-18.5%
CCOc1ccc(Cc2nccc3cc(OCC)c(OCC)cc23)cc1OCC,-32.7%,-25.2%
Nc1ncnc2c1c(-c1cccc(OCc3ccccc3)c1)cn2C1CC(CN2CCC2)C1 (stereo not given),-55.1%,-61.2%
CC(=O)c1cc2c(o1)C(=O)c1ccccc1C2=O,-97.1%,-96.4%
CN(C)C/C=C/C(=O)Nc1cc2c(Nc3ccc(F)c(Cl)c3)ncnc2cc1O[C@H]1CCOC1,-26.4%,-19.3%
CN[C@@H](C)C(=O)N[C@H](C(=O)N1CCC[C@H]1C(=O)N[C@H]1c2ccccc2C[C@H]1OCC#CC#CCO[C@@H]1Cc2ccccc2[C@@H]1NC(=O)[C@@H]1CCCN1C(=O)[C@@H](NC(=O)[C@H](C)NC)C1CCCCC1)C1CCCCC1,-58.1%,-77.2%
COc1cc2ncnc(Sc3nnc(C)s3)c2cc1OC,-29.5%,14.6%
COc1cc(N2CCC(N)CC2)ccc1Nc1ncc(Cl)c(-c2c[nH]c3ccccc23)n1,-95.8%,-95.7%
CN1CCC(CNc2ccc3ncc(-c4cccc(OC(F)(F)F)c4)n3n2)CC1,-53%,-52.2%
C=CC(=O)Nc1cccc(Oc2nc(Nc3ccc(N4CCN(C)CC4)cc3)ncc2Cl)c1,-46.3%,-58%
C=CC(=O)Nc1cccc(Sc2nc(Nc3ccc(N4CCN(C)CC4)cc3)ncc2Cl)c1,-59.9%,-42.7%
Cn1cncc1[C@@](N)(c1ccc(Cl)cc1)c1ccc2c(c1)c(-c1cccc(Cl)c1)cc(=O)n2C,-30.6%,-33.3%
Clc1ccc2c(c1)CCc1cccnc1C2=C1CCNCC1,-39.8%,-28.4%

Structure (SMILES),cell viability activity [1],cell viability activity [2]
CCCCCCOc1nsnc1C1=CCCN(C)C1,-59.1%,-58.7%
Nc1ccn([C@@H]2O[C@H](CO)[C@@H](O)C2(F)F)c(=O)n1,-63.6%,-67.1%
O=C(CCCCCCC(=O)Nc1cccnc1)NO,-42.9%,-42.7%
CCN(CC)CCNC(=O)c1ccc(NC(C)=O)cc1,-53.2%,-3.92%
COc1c(OCCCN2CCOCC2)ccc2c3n(c(=NC(=O)c4cnc(N)nc4)nc12)CCN3,,-46.8%
Cc1cc(I)ccc1Nc1c(C(=O)NOCC2CC2)cc(F)c(F)c1F,,-71.6%
CS[C@H]1SC[C@H]2C(=O)N(C)[C@@H](C(C)C)C(=O)OC[C@@H](NC(=O)c3cnc4ccccc4n3)C(=O)N[C@@H](C)C(=O)N(C)[C@@H]1C(=O)N(C)[C@@H](C(C)C)C(=O)OC[C@@H](NC(=O)c1cnc3ccccc3n1)C(=O)N[C@@H](C)C(=O)N2C,,-86.6%
O=P(O)(O)C(O)(Cn1ccnc1)P(=O)(O)O,,-25.6%
CC(C)n1nc(-c2ccc3oc(N)nc3c2)c2c(N)ncnc21,,-52.5%
CC(=O)c1ccc2c(c1)[C@@H]1C=CC[C@@H]1[C@H](c1cc3c(cc1Br)OCO3)N2,,-56.9%
Cc1cc(OCc2nnc(SC3CCCC3)n2-c2cccnc2)ccc1-c1ccc(S(C)(=O)=O)cc1,,-74.8%
O=C(NOCC(O)CO)c1cc(Br)c(F)c(F)c1Nc1ccc(I)cc1F (stereo not given),,-79.7%
Cc1cnc(Nc2ccc(OCCN3CCCC3)cc2)nc1Nc1cccc(S(=O)(=O)NC(C)(C)C)c1,,-92.4%
COc1cc2ncn(-c3cc(OCc4ccccc4C(F)(F)F)c(C(N)=O)s3)c2cc1OC,,-65.4%
O=C(Nc1ccncc1)Nc1ccc(-c2nc(N3CCOCC3)nc(N3C4CCC3COC4)n2)cc1,,-36.2%
COc1cccc2c1C(=O)c1c(O)c3c(c(O)c1C2=O)C[C@@](O)(C(C)=O)C[C@@H]3O[C@H]1C[C@H](N)[C@H](O)[C@H](C)O1,,-96.9% and -95.8% and -96%
CCCCCCCCCCCCCCCC[N+](C)(C)C,,-74.2%
CCN1CCN(Cc2ccc(Nc3ncc(F)c(-c4cc(F)c5nc(C)n(C(C)C)c5c4)n3)nc2)CC1,,-44.9%
